A selection: hits, their analogues and other compounds. The true share with any hit is near 7.5%.
KinaseGlo FLuc – counter-screen: inhibitors of Kinase-Glo firefly luciferase. Potency, µM (series often up to 38.3 µM), for inactives: at the top dose activity change, negative = inhibition, usual class: inhibitors. AID 1379. Kinase-Glo luciferase, ATP luminescence, 8 min. 200,000 tested, 0.28% active. Q27757; note: % is set by controls: 0 for no effect and ±100 for the full control effect; nearly all actives have a fitted effect of over 60% in size
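Kinase-Glo luciferase light output from ATP and luciferin was measured with 10 uM ATP, within the enzyme's linear range. Buffer: 50 mM imidazole pH 7.2, 50 mM KCl, 7 mM MgCl2, 0.01% Tween 20, 0.05% BSA; luminescence read after 8 min at ambient temperature.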
FLuc counter – firefly luciferase modulation, counter-screen for miR-21 project. P08659. purified FLuc, Km substrates, luminescence inhibition. Potency, µM (top dose mostly 57.5 µM), for inactives: top-dose activity change, negative = inhibition, actives largely listed as inhibitors. 360,000 tested, 6.9% active. AID 588342;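 note: plate controls were vehicle for no effect and reference inhibitor for full effect; nearly all actives have a fitted effect of over 55% in size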
Target sequence (P08659 whole entry, looked up): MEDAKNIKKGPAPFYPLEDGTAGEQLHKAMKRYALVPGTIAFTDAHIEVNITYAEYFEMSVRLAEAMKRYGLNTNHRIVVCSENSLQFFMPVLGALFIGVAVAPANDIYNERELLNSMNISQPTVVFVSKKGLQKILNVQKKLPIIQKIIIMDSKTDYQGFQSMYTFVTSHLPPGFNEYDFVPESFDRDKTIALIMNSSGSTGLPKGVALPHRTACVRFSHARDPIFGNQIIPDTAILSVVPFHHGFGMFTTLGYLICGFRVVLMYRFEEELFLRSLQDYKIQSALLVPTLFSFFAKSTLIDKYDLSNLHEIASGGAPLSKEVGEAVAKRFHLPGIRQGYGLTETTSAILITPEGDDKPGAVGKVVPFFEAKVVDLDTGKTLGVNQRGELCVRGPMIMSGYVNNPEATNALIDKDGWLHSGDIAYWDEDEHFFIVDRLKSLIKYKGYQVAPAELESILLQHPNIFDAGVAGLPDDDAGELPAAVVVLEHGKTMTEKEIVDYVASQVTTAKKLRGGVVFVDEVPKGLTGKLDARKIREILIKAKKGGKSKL
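Purified P. pyralis luciferase (10nM final) with 10uM D-luciferin and 10uM ATP (Km levels) in 50mM Tris acetate pH 7.5, 10mM Mg acetate, 0.01% Tween-20, 0.05% BSA; qHTS 6-point titration, ~60 µM downward; luminescence read.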
Rab9 prom act – Rab9 promoter activation; Huh7 Rab9 promoter-luciferase reporter, luminescence, 24 h; Potency, µM (highest dose often 9.22 µM), for inactives: at the highest dose activation, negative = inhibition, actives largely listed as activators; 320,000 tested, 2.8% active; note: % of control where 0% means no effect; nearly all actives have a fitted effect of over 60% in size
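Stable Rab9-luc Huh7, 1500 cells/well, 2 h settle; cmpd in DMSO, 24 h, 37 °C/5% CO2; luciferase reagent 10 min RT; luminescence.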
SMN2 splice up – enhancers of SMN2 splice variant expression; AID 1458; Potency, µM (titrated, usually from 46.1 µM), without a hit: top-dose activity change, positive = activation, hits mostly activators; 210,000 tested, 2.8% active; HEK293 SMN2-luciferase splicing reporter, luminescence, 30-36 h; note: % of control where 0% means no effect; nearly all actives have a fitted effect of over 55% in size
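HEK293 cells carry an SMN2 minigene-luciferase reporter in which exon 7 inclusion puts luciferase in frame. Cells were seeded at 2000 cells/well, attached for 10-12 hours, then exposed to compounds for 30-36 hours at 37C before ONE-Glo luminescence.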
NPC1 promoter act – NPC1 promoter activation; Huh7 NPC1 promoter luciferase reporter, 24 h; Potency, µM (doses to about 9.22 µM), inactives show at the highest dose activation, usual class: activators; 320,000 tested, 2.4% active; AID 485313; note: % of control where 0% means no effect; nearly all actives have a fitted effect of over 60% in size
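Readout is luciferase luminescence, reflecting NPC1 promoter activation in stably transfected Huh7 cells after 24 h compound exposure at 37 °C in reduced-serum medium with 10% FBS.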
ELG1 genotoxic – induces genotoxicity in HEK293T cells with luciferase-tagged ELG1; AID 504466; Potency, µM (titrated, usually from 46 µM), for inactives: at the top dose activity change, positive = activation, usual class: activators; 330,000 tested, 1.3% active; HEK293T ELG1-luciferase reporter, luminescence, 16 h; note: % of control where 0% means no effect; nearly all actives have a fitted effect of over 60% in size
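Reporter readout depends on ELG1 protein level, which increases with genetic stress. After 16 hr compound exposure at 37 °C, luciferase activity was quantified using ONE-Glo.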
The depositor's hits bear a star; u = inconclusive; x = not tested or not shown; [ ] = another dose, or the depositor's remark. Calls come from the whole dose curve; as a rule, active = well fitted curve in the direction sought with a large enough effect; inconclusive = small, poorly fitted or top-dose-only effect, or another doubt; inactive = no such curve, though single readings can be large; an effect the other way counts as inactive or inconclusive. Potency is the fitted concentration of half-maximal effect.

SMILES	KinaseGlo FLuc	FLuc counter	Rab9 prom act	SMN2 splice up	NPC1 promoter act	ELG1 genotoxic
CS(=O)(=O)N(CC(=O)Nc1ccc(Br)cc1)c1ccccc1Br	x	-14%	x	x	x	x
COc1ccc(CC(=O)N/N=C(\C)c2cccnc2)cc1	x	2%	3%	x	-1%	4%
Cc1ccc(Cl)cc1-n1c(=O)c2sc3ccccc3c2n(CC(=O)NC2CCCCC2)c1=O	x	1%	x	-3%	x	x
Cc1nc2nc(NC(=O)c3ccc(C(C)(C)C)cc3)[nH]n2c(=O)c1Cl	x	u	x	1%	x	x
Cc1ccc(SCC(=O)Nc2ccccc2C(=O)O)cc1	0%	8.5µM*	u	u	u	17%
CC(=O)N1CCc2cc(CNS(=O)(=O)c3ccc(Cl)s3)ccc21	x	-13%	x	x	x	x
CCS(=O)(=O)c1cccc(C(=O)Nc2ccc(-c3nc4ccccc4s3)c(O)c2)c1	x	5%	x	x	x	x
O=C(Nc1nc2ccsc2c(=O)s1)c1ccc(Cl)cc1	x	0.21µM*	0.1µM*	x	0.25µM*	u
CC1CCCC2(C1)NC(=S)N(c1ccccc1)N2 (configuration not stated)	-3%	-4%	-10%	-11%	6%	2%
CCc1ccc(NC(=O)CCS(=O)(=O)c2ccc3c(c2)oc(=O)n3C)cc1	x	-5%	x	x	x	x
CCCCN1CCC(COC(=O)c2cc(Cl)c(N)c3c2OCCO3)CC1	-4%	1%	-7%	-26%	-1%	-1%
CCOC(=O)CNC(=O)CSc1nnc(NC(=O)c2ccccc2Cl)s1	-8%	11µM*	u	u	24%	u
Cc1cc(C)cc(-n2cnc3cc(C(=O)NC4CCCCCC4)ccc32)c1	x	-11%	x	x	x	x
Cc1cc(C)nc(Nc2ccc(N3CCCC3)cc2)n1	1%	19µM*	26%	13%	20%	u
CCn1cc(C(=O)NCc2ccccc2OC)c(=O)c2cc(S(=O)(=O)N3CCCCCC3)ccc21	x	-6%	x	0%	x	x
COc1ccc(-c2nc3cc(C)ccn3c2NCc2ccc3c(c2)OCO3)cc1	-12%	17µM*	u	x	15%	2%
CCC(C)Sc1ccc(-c2nc3ccc(C)cn3c2NCc2ccccc2)cc1OC (configuration not stated)	x	15µM*	-3%	x	-7%	-7%
COc1cc(/C=C(\C#N)c2nc3ccccc3o2)ccc1O	x	7.6µM*	20%	x	-2%	u
CC(=O)Nc1ccc(NC(=O)CSc2nnc(NC(=O)c3ccco3)s2)cc1	x	17µM*	16%	x	8%	6%
CCN(c1ccc(OC)cc1)S(=O)(=O)c1ccc2[nH]c(=O)ccc2c1	x	5.4µM*	x	x	x	x
O=C(N/N=C1\C(=O)c2cccc3cccc1c23)c1ccc(O)cc1	-1%	2.1µM*	21%	23%	0%	3%

Compound activity: PubChem, National Center for Advancing Translational Sciences (NCATS)
